# Most compounds without a hit are left out; they make up all but 6.2% or so of the library.
# AI-2 QS modul: modulates the Vibrio harveyi AI-2 quorum sensing system. AID 2094. activity change, % at 7.5 µM. Vibrio harveyi JMH597 AI-2 luminescence/OD600 ratio, 9 h; stronger effect = lower value; strain lacks LuxN and CqsS sensors; 0 = neutral-control median. hit rate 0.4% among 300,000; in the data active means activity change below about -75%, passing the limit was not always enough;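 further: luminescence divided by OD600 gain over 9 h not by final OD600 alone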
# H9c2 protect: protects H9c2 cardiomyocytes from peroxide injury; protection from H2O2 cell death, % at 20 µM; H2O2 injury protection, ATPLite, 2 h; AID 588492; hit rate 0.63% among 360,000;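 active means compounds giving at least 50% protection of heart cells from peroxide-induced death in the single-dose screen, raw or plate-pattern-corrected value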;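 further: 0% = DMSO wells with peroxide and 100% = DMSO wells without peroxide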
# GRIN3A LBD mod: NR3A (human) ligand-binding domain modulation; AID 1259313; NR3A LBD differential scanning fluorimetry, Tm shift; 0% = protein alone, 100% = glycine-bound protein; Tm shift relative to glycine control, % at 25 µM; hit rate 2.5% among 340,000;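 active means melting temperature shift of at least 10% of the positive control shift, at one fixed dose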
# AHR act: activators of human aryl hydrocarbon receptor; hit rate 2.5% among 320,000; activation, % at 5 µM; AHR-responsive luciferase reporter cells, luminescence; in the data active means activation above about 47%;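 further: 0% = vehicle wells and 100% = reference agonist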
# Target sequence (P35869 whole entry, looked up): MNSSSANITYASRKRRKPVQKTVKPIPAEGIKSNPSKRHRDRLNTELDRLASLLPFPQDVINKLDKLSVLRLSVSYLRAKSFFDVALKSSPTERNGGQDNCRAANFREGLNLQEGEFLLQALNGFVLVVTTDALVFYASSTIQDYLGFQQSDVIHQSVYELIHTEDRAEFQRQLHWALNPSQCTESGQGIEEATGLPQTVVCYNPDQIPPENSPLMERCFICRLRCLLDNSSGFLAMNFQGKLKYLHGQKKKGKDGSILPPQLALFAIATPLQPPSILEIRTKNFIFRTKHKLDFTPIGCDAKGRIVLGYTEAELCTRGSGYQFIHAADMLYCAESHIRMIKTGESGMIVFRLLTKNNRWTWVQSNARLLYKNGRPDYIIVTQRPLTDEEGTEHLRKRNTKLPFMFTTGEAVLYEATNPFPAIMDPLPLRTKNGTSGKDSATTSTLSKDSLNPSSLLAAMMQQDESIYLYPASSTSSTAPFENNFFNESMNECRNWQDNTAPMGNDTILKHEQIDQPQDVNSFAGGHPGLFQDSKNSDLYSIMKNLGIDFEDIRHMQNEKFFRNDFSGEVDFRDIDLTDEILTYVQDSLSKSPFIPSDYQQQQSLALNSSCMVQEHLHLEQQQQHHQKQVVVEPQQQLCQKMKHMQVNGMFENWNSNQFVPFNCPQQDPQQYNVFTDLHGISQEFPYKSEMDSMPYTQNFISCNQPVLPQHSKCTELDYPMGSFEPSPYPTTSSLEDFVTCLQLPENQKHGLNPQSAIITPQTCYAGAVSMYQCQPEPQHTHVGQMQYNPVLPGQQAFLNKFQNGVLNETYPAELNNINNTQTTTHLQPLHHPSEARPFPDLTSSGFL
# Mot1-301 SUMO: blocks SUMOylation pathway, rescuing yeast Mot1-301 growth; AID 2716; hit rate 1% among 320,000; growth rescue, % at 18.8 µM; S. cerevisiae Mot1-301 growth rescue, ATP luminescence, 38.5C; percent above DMSO median, 100 means doubled;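 active means every valid replicate shows activation above 250% relative to neutral control wells; inactive means the rest, any valid replicate at or below 250%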;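 further: OY570 slx delta 5 strain wells were the positive control but not used for scaling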
# NTR1 ag: agonists of human neurotensin receptor NTR1. P30989. NTR1-U2OS beta-arrestin-GFP spot imaging, agonist mode. activation, % at 20 µM. hit rate 0.17% among 330,000. AID 493036;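 active means activation at or above 40% of the spot to cytoplasm intensity ratio, with at least 20 cells analyzed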;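 further: 0% = DMSO without peptide and 100% = 100 nM NTR1 peptide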
# * marks the source's active call; other numbers are inactive results; · = not tested or not shown.
SMILES,AI-2 QS modul,H9c2 protect,GRIN3A LBD mod,AHR act,Mot1-301 SUMO,NTR1 ag
O=C(O)CCn1c2ccccc2c2nc3ccccc3nc21,27.1,-0.1,-1.2,60.0*,94.6,1.0
CCOc1ccc2ccccc2c1/C=N/NC(=O)CNC(=O)c1ccccc1F,13.7,4.4,-4.5,6.8,19.0,0.1
Cc1nn(-c2ccccc2)c(C)c1/C=N/NC(=O)CSc1nnc(SCc2cccc3ccccc23)s1,-3.1,-10.3,15.7*,3.2,0.4,0.4
CCOC(=O)COc1ccc2ccccc2c1/C=C/[N+](=O)[O-],-4.0,-16.3,-2.4,7.8,-4.7,·
Cc1[nH]nc(-c2ccc(OCc3cnn(-c4ccccc4)c3)cc2O)c1Oc1ccccc1F,15.8,-12.0,5.5,49.9*,74.1,7.5
CCCCc1ccc(NC(=O)CC(C)(C)C)cc1,-75.8*,-14.5,-2.9,15.5,-5.5,5.8
Fc1ccc2nc(N3CCOCC3)sc2c1,-0.8,-7.7,-0.3,-0.1,3.4,-0.3
N/C(=N\N=C/c1ccc(Br)cc1)N/N=C\c1ccc(Br)cc1,26.8,-16.7,28.4*,15.8,-51.0,4.0
O=C(NCCCn1ccnc1)c1csc2ccccc12,14.0,4.7,-12.3,51.6*,-16.0,0.2
CCN(CC)C(=O)c1[nH]cnc1C(=O)Nc1ccccc1F,·,4.6,·,·,·,·
CCCN(CC(=O)Nc1ccc(F)c(F)c1F)C(=O)CCc1nc2ccccc2c(=O)[nH]1,-1.3,67.5*,1.0,7.8,116.3,-0.2
COC(=O)c1cc(C#N)c(SCc2ccccc2)nc1C,11.7,-17.0,-0.1,4.2,-9.0,8.5
COc1ccc(S(=O)(=O)N2CCCCC2)cc1NS(=O)(=O)c1ccccc1,·,3.6,1.1,-1.2,-5.5,2.7
CC(=O)c1cccc(NC(=S)Nc2cccc3ccccc23)c1,6.5,-3.6,-2.0,54.5*,-7.0,1.6
CCN(CC)S(=O)(=O)c1cc(NC(=O)c2cc(-c3ccccn3)nc3ccccc23)ccc1C,8.7,26.0,-17.4,2.4,-6.2,3.5
C/C(=N/NC(=O)c1ccc(O)cc1)c1cccc([N+](=O)[O-])c1,0.8,5.6,209.4*,2.1,-6.2,0.9
Cc1ccc(Oc2nc(-c3ccccc3)ncc2S(=O)(=O)c2ccc(C)cc2)cc1,28.2,-22.0,11.4*,1.3,-5.4,0.5
CN(C)Cc1c(C(=O)N/N=C/c2cccnc2)nnn1-c1nonc1N,32.3,-1.2,-0.7,3.5,115.4,0.6
CCOc1ccc(CCNC(=O)c2[nH]c(C)c(C(C)=O)c2C)cc1OCC,28.6,7.7,1.3,19.1,4.5,-1.4
O=C(CSc1ccsc1[N+](=O)[O-])Nc1cc(F)ccc1F,6.9,-6.4,9.1,·,·,·
Cc1ccc(NC(=O)COc2cccc(-n3cnnn3)c2)cc1[N+](=O)[O-],-7.2,7.9,-7.1,2.2,-11.2,0.8
CCn1nc(C)c(/C=N/NC(=O)c2c[nH]c3ccccc23)c1C,24.3,-2.3,-1.9,98.8*,-13.5,1.8
Brc1ccc(-c2nc3c4ccccc4ccn3c2Cc2ccccc2)cc1,·,-30.3,·,·,·,·
CCCCCOc1ccc(C(C)(O)C(CN2CCOCC2)c2ccccc2)cc1 (stereo not drawn),-4.0,-2.8,5.2,0.9,45.3,12.9
c1ccc(-c2nc3ccccn3c2NCc2ccc3c(c2)OCO3)cc1,32.2,4.4,-1.9,69.7*,-1.5,-1.5
SMILES,AI-2 QS modul,H9c2 protect,GRIN3A LBD mod,AHR act,Mot1-301 SUMO,NTR1 ag
CC(OC(=O)c1ccc(Cl)c(S(N)(=O)=O)c1)C(=O)NCc1ccc2c(c1)OCO2 (stereo not drawn),4.0,-4.8,14.1*,5.1,0.8,-1.8
COc1ccc(S(=O)(=O)NCC2CCCN(C(=O)CCSC)C2)cc1 (stereo not drawn),17.5,-0.4,1.8,-2.4,1.4,-0.8
Cc1c(C(=O)N/N=C/c2ccccc2)[nH]c2ccc(Cl)cc12,5.5,-28.5,30.2*,27.3,-22.5,8.7
Cc1cc2ccccn2c1C(=O)c1ccc(Cl)c([N+](=O)[O-])c1,0.2,-13.1,-10.7,-4.5,·,1.7
COc1ccc2o/c(=N\O)c(C(=O)Nc3ccc(C)cc3)cc2c1,5.0,3.7,16.2*,·,·,·
COc1ccc(CC(=O)N(C)Cc2ccc(Cl)cc2)cc1S(=O)(=O)N1CCOCC1,135.4,6.5,-1.0,-1.3,-12.9,-0.2
O=C(Nc1nc2ccccc2s1)C1c2ccccc2Oc2ccccc21,46.7,7.2,11.0*,3.5,12.0,13.0
C[C@@H]1CN([C@H](C)CO)C(=O)c2cccc(NC(=O)Nc3ccc(F)cc3)c2O[C@H]1CN(C)C(=O)Nc1ccc(C(F)(F)F)cc1,·,-6.7,14.7*,2.5,-14.4,6.1
COc1cc2cccc(OC)c(=O)c2c(OC)c1OC,30.0,-2.8,-0.5,0.3,757.2*,-2.7
CC(=O)Nc1cccc(C(=O)Nc2cccc3ncccc23)c1,14.4,-1.7,0.2,1.7,91.9,3.4
c1ccc(Cn2nnnc2C(c2cccs2)N2CCc3ccccc3C2)cc1 (stereo not drawn),4.4,-5.9,15.7*,1.3,-3.7,-0.1
Cc1ccc(Cl)cc1S(=O)(=O)N1CCC(C(=O)NC2CCN(Cc3ccccc3)CC2)CC1,31.4,-3.2,-1.3,-0.8,72.8,0.7
COc1ccc(NC(=O)c2nc3ccccc3s2)cc1,2.2,-19.1,-23.3,24.3,-15.9,1.5
COc1cccc(-c2sc3ccc(OC)cc3c2C#CCCO)c1,·,-6.1,9.8,69.4*,-11.6,11.3
CCOc1cc(/C=N/O)cc(Br)c1OCc1ccc(Cl)cc1,1.3,-3.8,12.8*,27.5,-33.6,27.9
Cn1c(=O)c2[nH]c(NN=Cc3ccccc3)nc2n(C)c1=O,·,15.6,-3.0,·,·,·
COCCNC(=O)C1(C)CCN(C(=O)c2oc3ccccc3c2C)C1 (stereo not drawn),·,1.3,·,·,·,·
C#Cc1ccc(C(=O)Nc2ccc(N3CCC(C)CC3)c(C(N)=O)c2)cc1,16.7,-12.1,27.3*,0.4,-0.7,5.0
CC(=O)Nc1ccnc(-c2cccnc2)n1,13.4,8.2,-1.2,2.5,-15.0,-0.6
O=C(COC(=O)COc1ccc(Cl)cc1)NC1CC1,·,4.7,0.4,-0.7,45.7,0.4
CCCCC(=O)NC(c1ccc(N(CC)CC)cc1)c1ccc2cccnc2c1O (stereo not drawn),-42.9,52.2*,-1.2,0.9,9.1,0.6
Nc1nonc1-n1nnc(C(=O)N/N=C/c2ccccn2)c1-c1ccccc1,25.9,49.1,0.9,·,·,0.0
COc1cc(/C=N/NC(=O)c2cccc(C(=O)N/N=C/c3ccc(O)c(OC)c3)n2)ccc1O,9.8,2.6,-1.6,·,5.1,-1.5

# Assay outcomes: PubChem, several laboratories
